Screens (PubChem)
USP30 block: human USP30 deubiquitinase inhibition | inhibition, % at 25 µM | 47,000 compounds, 5.3% hits | purified USP30, Ub-rhodamine cleavage fluorescence
OTUD3 inh: human OTUD3 deubiquitinase inhibition | Q5T2D3 | purified OTUD3, Ub-rhodamine fluorescence, 2 h | inhibition, % at 25 µM | 47,000 compounds, 0.7% hits | AID 1645858
Target sequence (Q5T2D3 whole entry, looked up): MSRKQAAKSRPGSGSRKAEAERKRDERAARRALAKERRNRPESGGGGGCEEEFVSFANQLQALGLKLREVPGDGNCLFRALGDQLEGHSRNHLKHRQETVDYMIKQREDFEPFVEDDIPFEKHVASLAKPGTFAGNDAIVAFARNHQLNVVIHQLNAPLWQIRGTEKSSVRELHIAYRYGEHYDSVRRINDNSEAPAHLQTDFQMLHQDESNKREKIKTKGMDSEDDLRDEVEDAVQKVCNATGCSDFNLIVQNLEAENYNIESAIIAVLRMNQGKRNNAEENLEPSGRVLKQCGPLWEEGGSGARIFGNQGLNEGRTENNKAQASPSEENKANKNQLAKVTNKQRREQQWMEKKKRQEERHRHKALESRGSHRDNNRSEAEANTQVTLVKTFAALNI
USP28 block: inhibitors of human USP28 deubiquitinase; Q96RU2; purified USP28, Ub-rhodamine cleavage fluorescence, 30 min; inhibition, % at 25 µM; 47,000 compounds, 3% hits
USP17 block: inhibitors of human USP17 deubiquitinase. A8MUK1. purified USP17, Ub-rhodamine cleavage fluorescence, 3 h. inhibition, % at 50 µM. 47,000 compounds, 6.5% hits
Starred values were filed as active, the others as inactive. In the library only some 11% were active in any assay of this set; here they are far more common. No stated cut-off is given here; in the data, active means inhibition above about 30%; inactive means the rest.

How did COc1ccc(/C=C(\NC(=O)c2ccc(Br)cc2)C(=O)NCCc2c(C)[nH]c3ccccc23)cc1 do in these assays?
USP30 block: 34*; OTUD3 inh: 4; USP28 block: -12; USP17 block: 3

What do the screens show for `O=C(COc1ccc(N2CC(C(=O)NCc3ccc4c(c3)OCO4)CC2=O)cc1)Nc1ccc(F)cc1` (centres undefined)?
USP30 block: 57*; OTUD3 inh: 4; USP28 block: 8; USP17 block: 57*

Results for O=C(CSc1ccccc1)Nc1cccc2nsnc12 ?
USP30 block: 24; OTUD3 inh: 11; USP28 block: 28; USP17 block: 32*

Results for CC(C)(C)OC(=O)NCc1ccc(C(=O)Nc2ccc(CN3CCOCC3)cc2)cc1 ?
USP30 block: -26; OTUD3 inh: -9; USP28 block: -9; USP17 block: -6

How did Cc1c(C)n(Cc2ccncc2)c2ncnc(NCc3ccncc3)c12 do in these assays?
USP30 block: -39; OTUD3 inh: -3; USP28 block: -3; USP17 block: -9

How did Cc1cc(C)n(CC2CN(CC(=O)NC3CCCCC3)CCO2)n1 (centres undefined) do in these assays?
USP30 block: -28; OTUD3 inh: -10; USP28 block: -10; USP17 block: -11

Results for Cc1ccc(NC(=O)c2nnn(-c3cccc(F)c3)c2C)cc1 ?
USP30 block: 43*; OTUD3 inh: 0; USP28 block: 9; USP17 block: 5

How did Cc1cc(F)ccc1NC(=O)c1cccn1Cc1noc(C2CC2)n1 do in these assays?
USP30 block: 0; OTUD3 inh: 3; USP28 block: 1; USP17 block: 10

Results for O=C(OC(C(=O)c1c[nH]c2ccccc12)c1ccccc1)c1cccc(Oc2ccccc2)c1 (centres undefined) ?
USP30 block: -48; OTUD3 inh: -24; USP28 block: -10; USP17 block: -68

How did CNC(=O)[C@@]12CCCN(c3ncccn3)[C@@H]1CN(Cc1ccc(OC)cc1)C2 do in these assays?
USP30 block: 7; OTUD3 inh: -2; USP28 block: -8; USP17 block: -4

What do the screens show for `O=C(NCc1ccco1)C1CCN(c2cncnc2N2CCCC2)CC1`?
USP30 block: -40; OTUD3 inh: -15; USP28 block: -6; USP17 block: -14

Results for COc1ccc(Cl)cc1C(=O)Nc1nnc2n1CCCS2 ?
USP30 block: -2; OTUD3 inh: 2; USP28 block: 3; USP17 block: -2

How did Cc1cccc(N2C(=O)/C(=C\c3ccc(N4CCOCC4)s3)c3ccccc3C2=O)c1 do in these assays?
USP30 block: -50; OTUD3 inh: -11; USP28 block: -10; USP17 block: 42*

What do the screens show for `O=C(O)c1cc(NC(=O)C(Sc2cccc(NC(=O)c3ccccc3F)c2)c2ccccc2)ccc1O` (centres undefined)?
USP30 block: -167; OTUD3 inh: -50; USP28 block: -37; USP17 block: -16

Results for Cn1cnc2c(C(=O)Nc3cccnc3)nn(-c3ccc(Cl)cc3)c2c1=O ?
USP30 block: -36; OTUD3 inh: 5; USP28 block: -1; USP17 block: 9

What do the screens show for `Cn1c(SCC(=O)NCc2ccccc2)nnc1-c1cc2ccccc2o1`?
USP30 block: -22; OTUD3 inh: 11; USP28 block: 0; USP17 block: 18

What do the screens show for `CCC1Sc2cc(S(=O)(=O)CCC(=O)N3CCc4ccccc4C3)ccc2NC1=O` (centres undefined)?
USP30 block: 9; OTUD3 inh: -1; USP28 block: 1; USP17 block: -12

How did OCc1ccccc1-c1cnc2sc(NCc3ccco3)nn12 do in these assays?
OTUD3 inh: 5; USP17 block: 0

How did CC(C)N1CCN(Cc2nc(-c3ccc(N4CCCCC4)nc3)no2)CC1 do in these assays?
USP30 block: 6; OTUD3 inh: 10; USP28 block: 19; USP17 block: 16

Results for c1ccc(-n2ncc3c(NCC4CCCO4)ncnc32)cc1 (centres undefined) ?
USP30 block: 31*; OTUD3 inh: 11; USP28 block: 6; USP17 block: 15

How did COc1cc(OC)cc(C(=O)Nc2ccc3c(c2)Sc2ncccc2C(=O)N3C)c1 do in these assays?
USP30 block: -66; OTUD3 inh: -9; USP28 block: -18; USP17 block: -17

How did CS(=O)(=O)c1ccc(N2CCCN(C(=O)c3ccccc3)CC2)cc1 do in these assays?
USP30 block: 23; OTUD3 inh: 14; USP28 block: 15; USP17 block: 17

Results for COc1ccc([N+](=O)[O-])cc1NS(=O)(=O)c1cc(C(=O)NCc2cccnc2)ccc1Cl ?
USP30 block: 17; OTUD3 inh: 6; USP28 block: 0; USP17 block: -21

How did Cc1ccc(NC(=O)CNC(=O)c2cc3ccccc3o2)cc1 do in these assays?
USP30 block: -15; OTUD3 inh: -2; USP28 block: -9; USP17 block: 55*

How did Cc1nn(-c2ccccc2)c2c1nc(CCC(=O)NCc1ccc(F)cc1)c(=O)n2C do in these assays?
USP30 block: 23; OTUD3 inh: 5; USP28 block: 6; USP17 block: 8

Results for O=C(OCC(=O)N1CCCc2ccccc21)c1c(F)cccc1Cl ?
USP30 block: 31*; OTUD3 inh: 13; USP28 block: 24; USP17 block: 10

What do the screens show for `Cc1nnc(SCC(=O)c2ccc3ccccc3c2)n1Cc1ccccc1`?
USP30 block: 6; OTUD3 inh: -3; USP28 block: 1; USP17 block: 0

What do the screens show for `O=C(CNC(=O)c1cc2ccccc2o1)Nc1ccc2c(c1)OCCO2`?
USP30 block: 25; OTUD3 inh: 14; USP28 block: 56*; USP17 block: 63*

Results for O=C(Nc1ccccc1)N1CCCN(c2c(Cl)cncc2Cl)CC1 ?
USP30 block: 32*; OTUD3 inh: 11; USP28 block: 21; USP17 block: 20

Results for FC(F)(F)c1cccc(Nc2nc(-c3ccccn3)nc3ccccc23)c1 ?
USP30 block: 52*; OTUD3 inh: -4; USP28 block: 88*; USP17 block: 74*

Results for O=C(Nc1cccc(-c2ccc(N3CCOCC3)nn2)c1)c1cccc2ccccc12 ?
USP30 block: 1; OTUD3 inh: -3; USP28 block: -3; USP17 block: 15

How did O=C(Nc1nnc2n1CCCS2)c1cccc(Cl)c1 do in these assays?
USP30 block: 12; OTUD3 inh: 3; USP28 block: 59*; USP17 block: -23

What do the screens show for `CC1Cc2cc(S(=O)(=O)NCCN3CCCCCC3)ccc2N1C(=O)C1CC1` (centres undefined)?
USP30 block: 5; OTUD3 inh: -3; USP28 block: 39*; USP17 block: 2

Results for O=c1c(S(=O)(=O)c2cc(F)cc(F)c2)c[nH]c2cc(Cl)ccc12 ?
USP30 block: 29; OTUD3 inh: 4; USP28 block: 1; USP17 block: 52*

How did COCCOC(=O)C1=C(C)Nc2nc3ccccc3n2C1c1cc(OC)c(OC)c(OC)c1 (centres undefined) do in these assays?
USP30 block: 7; OTUD3 inh: 6; USP28 block: 2; USP17 block: 34*

What do the screens show for `NC(=O)Cn1c(=O)n(Cc2ccc(C(=O)NC3CCCC3)cc2)c(=O)c2ccccc21`?
USP30 block: 29; OTUD3 inh: 23; USP28 block: 23; USP17 block: 53*
